# From PubChem BioAssay (NCI)
# This is part of a sample that, as a whole, favours compounds with a hit. Of some 79,000 tested, about 15% had one in any assay. Unmarked numbers belong to inactive results. Calls of active or inactive are those of the source. No stated cut-off is given here; in the data, active means growth inhibition above about 70%; inactive means the rest.
# Experiment: NCI Yeast Anticancer Drug Screen. Data for the rad50 strain (AID 155);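 further: 0% = growth of vehicle-only cultures of the same strain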
# Conditions: S. cerevisiae rad50 strain growth inhibition, hits give high values
# Description: Growth inhibition of yeast strains with defined genetic alterations is measured as a screen for potential anti-cancer activity. Selected strains with alterations in DNA damage repair or cell cycle control were exposed to compounds and growth inhibition was measured relative to vehicle treated controls. The strain used in this assay is rad50
# [1] = at 5.0 µM (retest, dose inferred, filed as 0.5)
# [2] = at 50.0 µM (retest, dose inferred, filed as 5.0)
Structure (SMILES),growth inhibition [1],growth inhibition [2],growth inhibition (at 50.0 µM)
O=[N+]([O-])c1ccc2c(c1)Cc1cc(O)c(I)cc1-2,3%,91% (active),97.5% (active)
CN(C)CC/C(=N\Nc1ccc(Cl)cc1)c1ccccc1,98% (active),99% (active),99.2% (active)
Cc1cc2cc3c(c(C(=O)O)c2o1)C(=O)c1ccc2ccccc2c1C3,15%,99% (active),98.2% (active)
COc1cc2oc(-c3ccc(O)cc3O)c(CC=C(C)C)c(=O)c2c(O)c1/C=C/C(C)C,17%,97% (active),89.5% (active)
CCOc1ccc2c(c1)nc1ccccc1[n+]2CC,2%,22%,20.3%
COc1ccc(CC2C(=O)NC(C)C(=O)N(C)C3Cc4ccc(cc4)Oc4cc(ccc4O)CC(C(=O)NC(C)C(=O)NC(C)C(=O)N2C)N(C)C3=O)cc1 (configuration not stated),-6%,54%,61.1%
Cc1cc(N)c2c(c1O)C(=O)c1ccccc1C2=O,-2%,47%,7.5%
O=Nc1c(O)ccc2ccccc12.[Fe].[Na+],7%,97% (active),97.2% (active)
COC1(OC)OC2=C(OC1(OC)OC)c1ccccc1C2=O,8%,12%,37.9%
CCCCCCCCCCCCCCCCCCOP(=O)([O-])OC1CC[N+](C)(C)CC1,93% (active),99% (active),90% (active)
Cc1cc(N(CCOS(C)(=O)=O)CCOS(C)(=O)=O)ccc1C=Nc1ccc(-c2csc(-c3ccc(Cl)cc3)n2)cc1,22%,93% (active),93.9% (active)
Cc1cc2c(cc1C)[n+](=O)c(C(=O)C/C(=N/NC(=O)CC#N)C(=O)Nc1ccccc1C(F)(F)F)c(C)n2[O-],53%,53%,92.4% (active)
O=C(O)c1cc2cc3ccccc3cc2cc1O,-1%,32%,73.3% (active)
NC(=S)N/N=C1/C(=O)c2cccc3cccc1c23,10%,96% (active),91.8% (active)
